This is a sample that favours compounds with a hit; in the whole collection about 10% have one here.
Insulin prom inh – TRM-6 insulin promoter activity inhibition. 130,000 tested, 0.9% active. inhibition, % at 2 µM. TRM-6 cells (human fetal islet line), insulin promoter-eGFP reporter, imaging; reporter expression induced with tamoxifen. AID 1273;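 active = inhibition above the mean plus 3 SD, with well images judged a real hit on visual review, cut at about 60% in these data, passing the limit was not always enough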
bCat KO growth – beta-catenin-lacking colon tumor cell growth suppression; HCT116 beta-catenin knockout viability, CellTiter-Glo, 60 h; active compounds read low; viability, % at 10 µM; 140,000 tested, 1.5% active; AID 818;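 active = viability at or under a set limit, the compound median less 4 SD, cut at about 6% in these data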;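 also: 0% = Hyamine 1622 control at 20 µM and 100% = untreated cell control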
ROMK primary – modulates human ROMK potassium channel activity. 130,000 tested, 2% active. Tet-inducible ROMK, thallium flux fluorescence; actives lie on both sides. B-score at 10 µM. AID 1918;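 active = signal ratio slope over the read window, or its plate-corrected B-score, at least 3 SD from the plate mean, either direction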;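 also: B-score of the F/F0 ratio slope over 7 to 12 s after thallium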
PTEN del growth – growth suppressors of cells with PTEN tumor suppressor deletion; HCT116 PTEN-null viability, CellTiter-Glo, 60 h; active compounds read low; viability, % at 10 µM; 140,000 tested, 1.2% active; AID 827;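 active = viability at or below a set limit, 4 SD under the median of all tested compounds, cut at about 3.7% in these data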;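 also: PTEN knockout HCT116 line with beta catenin targeted HCT116 as companion control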
p97 inhibitor – inhibitors of human p97 ATPase. AID 1481. P55072. 220,000 tested, 0.42% active. recombinant p97 ATPase, Kinase-Glo ATP luminescence, 3 h. inhibition, % at 8 µM; in the data active = inhibition above about 15%;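 also: 0% = DMSO vehicle and 100% = wells lacking enzyme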
Target sequence (P55072 whole entry, looked up): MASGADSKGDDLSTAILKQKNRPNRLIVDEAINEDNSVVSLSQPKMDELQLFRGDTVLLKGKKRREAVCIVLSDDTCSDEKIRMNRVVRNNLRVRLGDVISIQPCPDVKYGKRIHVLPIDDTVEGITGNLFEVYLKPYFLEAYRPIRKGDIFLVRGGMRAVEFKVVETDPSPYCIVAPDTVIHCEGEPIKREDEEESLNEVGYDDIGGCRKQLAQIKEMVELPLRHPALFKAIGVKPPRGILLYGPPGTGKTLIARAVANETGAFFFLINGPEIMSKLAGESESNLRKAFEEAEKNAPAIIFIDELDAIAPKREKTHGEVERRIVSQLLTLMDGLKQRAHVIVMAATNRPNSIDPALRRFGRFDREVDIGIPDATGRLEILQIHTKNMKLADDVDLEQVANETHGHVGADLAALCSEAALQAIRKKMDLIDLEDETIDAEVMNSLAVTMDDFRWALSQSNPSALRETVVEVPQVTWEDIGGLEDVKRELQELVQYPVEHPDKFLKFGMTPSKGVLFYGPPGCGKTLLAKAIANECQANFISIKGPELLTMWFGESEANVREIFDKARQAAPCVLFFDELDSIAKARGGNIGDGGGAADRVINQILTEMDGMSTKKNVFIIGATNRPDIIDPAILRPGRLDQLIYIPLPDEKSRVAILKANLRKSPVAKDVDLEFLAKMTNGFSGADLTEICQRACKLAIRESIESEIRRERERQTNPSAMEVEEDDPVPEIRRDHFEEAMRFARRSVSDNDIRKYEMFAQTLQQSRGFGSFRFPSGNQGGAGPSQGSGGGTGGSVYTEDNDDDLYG
Lmaj promast – Leishmania major promastigote growth inhibition; Leishmania major promastigotes, resazurin fluorescence viability; inhibition, % at 10 µM; 200,000 tested, 9% active; AID 1063; in the data active = inhibition above about 50%;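 also: promastigotes grown with compound for 44 hours at 28 °C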
* hit, by the source's call; . = no result shown.

SMILES | Insulin prom inh | bCat KO growth | ROMK primary | PTEN del growth | p97 inhibitor | Lmaj promast
CN1C(=O)c2ccccc2Sc2ccc(NC(=O)N3CCCC3)cc21 | -36 | 102 | . | 98 | 3 | 9
CC(C)(CCl)C(=O)Nc1ccc(C(F)(F)F)cc1 | 85* | . | . | . | 1 | 3
CCCCNC(=O)Oc1c(Br)cc2sc(=O)oc2c1Br | . | . | -0.34 | . | -13 | .
COc1cc(/C=N/NC(=O)CCN2CCN(c3ccccc3)CC2)cc(OC)c1OC | 3 | 92 | 0.13 | 95 | 0 | -4
CCOC(=O)C1(C)C=C(Nc2ccc(OCC)cc2)C(=O)N1c1ccccc1 (stereo unspecified) | . | 101 | . | 97 | 4 | 4
OC(CNCc1cccc(Br)c1)c1ccccc1 (stereo unspecified) | 5 | . | -1.4 | . | -2 | 1
COCCN(CC(=O)NC1CCCCC1)C(=O)CCCC(=O)Nc1ccccn1 | . | . | 0.073 | . | 2 | 7
O=C(CN1CCN(C/C=C/c2ccccc2)CC1)NCc1ccccc1 | . | . | . | . | -1 | 63*
Cc1ncc([N+](=O)[O-])n1CC(=O)NC1CCCCC1 | -21 | 91 | . | 96 | 4 | 83*
CC(C)(C)c1ccc(S(=O)(=O)N2CCN(CCC#N)CC2)cc1 | -71 | 91 | . | 94 | -1 | 56*
COc1cc(C2C=C(c3cccs3)Nc3ncnn32)cc(OC)c1OC (stereo unspecified) | . | . | . | . | 3 | 6
CCOC(=O)c1ccc(Oc2nc(NC)nc(Nc3ccccc3)n2)cc1 | 8 | 115 | -0.41 | 88 | -2 | 97*
CC(=O)Nc1ccccc1OCC(=O)NCC(F)(F)F | -36 | . | 1.5 | . | -1 | 10
Cc1ccccc1C(=O)N/N=C/c1ccc([N+](=O)[O-])s1 | -427 | 3.6* | . | 2.6* | 6 | 100*
N#Cc1ccccc1S(=O)(=O)c1ccccc1C(=O)Nc1ccccc1 | -55 | . | 0.58 | . | 6 | 1
CCc1ccc2[nH]c(=O)c(C(c3nnnn3Cc3ccccc3)N3CCOCC3)cc2c1 (stereo unspecified) | -108 | 92 | . | 90 | -8 | 96*
NNc1nc(Nc2ccccc2)nc(N2CCCCC2)n1 | 64 | 92 | . | 97 | 7 | 100*
CCCC(=O)OCCNc1cc(SCc2ccco2)c2nonc2c1[N+](=O)[O-] | 37 | 2.7* | . | 14 | 2 | 16
Cc1ccn(C(=O)c2ccc(NC(=O)CC(C)C)cc2)n1 | . | . | -1.3 | . | 3 | 1
Cc1ccsc1C(=O)C1CCCN(Cc2cn(C)nc2-c2ccccc2)C1 (stereo unspecified) | -52 | . | 0.034 | . | -2 | 6
CCC(=O)Nc1ccc(C(=O)OCC(=O)c2ccc(C)c([N+](=O)[O-])c2)cc1 | 10 | 102 | . | 90 | 2 | -6
CCN(c1cccc(C)c1)C(C(=O)Nc1ccc(OC)cc1)c1cc2c(cc1[N+](=O)[O-])OCO2 (stereo unspecified) | -16 | 79 | -0.94 | 79 | 8 | 79*
C=CCOC(=O)N1CCN(c2cccc(C(F)(F)F)c2)CC1 | . | 93 | . | 101 | 4 | -2
O=C(COc1ccccc1[N+](=O)[O-])N/N=C/C=C/c1ccco1 | . | 103 | -1.1 | 91 | 3 | -8
Cc1[nH]n(-c2ccccc2)c(=O)c1C(c1ccccc1C(=O)O)c1c(C)[nH]n(-c2ccccc2)c1=O | -38 | 93 | 1.5 | 91 | -1 | -5
SMILES | Insulin prom inh | bCat KO growth | ROMK primary | PTEN del growth | p97 inhibitor | Lmaj promast
O=S(=O)(Nc1ccc(N2CCCCC2)cc1)c1ccc(F)c(F)c1 | 6 | 91 | . | 90 | 2 | 67*
CNc1nc(SCc2ccccc2Cl)nc2c1CCCC2 | . | 72 | . | 59 | -1 | 88*
COc1cccc(/C=N/NC(=O)Cn2cnc3c2c(=O)n(C)c(=O)n3C)c1 | . | . | . | . | 4 | .
CC(C)N=C(NS(=O)(=O)c1ccc(Br)cc1)c1ccc(Cl)cc1 | . | . | 0.14 | . | -4 | 2
Cc1ccc(S(=O)(=O)Nc2ccccc2/C=N/c2nc3ccccc3n2C(C)C)cc1 | 11 | 83 | -0.32 | 71 | -7 | 58*
c1ccc2[nH]c(-c3ccncc3)nc2c1 | . | . | 1.2 | . | 8 | 11
CCOC(=O)c1c(C)[nH]c(C(=O)COC(=O)C(C)N2C(=O)C3CCCCC3C2=O)c1C (stereo unspecified) | 2 | 87 | . | 80 | -3 | 9
CCCCNC(=S)N/N=C/C1=CCC2CC1C2(C)C (stereo unspecified) | 23 | 75 | -0.87 | 79 | -1 | 100*
CNC(=O)CC12CC3CC(CC(C3)C1)C2 | -3 | 107 | 0.55 | 114 | 3 | -2
CCOC(=O)C1CCN(S(=O)(=O)c2ccc(C(C)(C)C)cc2)CC1 | . | . | -0.047 | . | 1 | -6
CCc1ccc2[nH]c(=O)c(CN(CCN(C)C)C(=S)NCc3ccco3)cc2c1 | -53 | . | -1.8 | . | 2 | 0
Cc1ccc(N2C(=O)C3CC(c4ccccc4)=C4C5C=CC(C6C(=O)N(c7ccc(C)cc7C)C(=O)C56)C4C3C2=O)c(C)c1 (stereo unspecified) | -22 | 92 | 0.84 | 79 | 0 | 78*
Cc1ccc(C(C)C)c(OCCCNCc2cccnc2)c1 | . | . | -0.15 | . | -1 | 87*
Cc1ccc(-n2c(SCC(=O)N3CCCc4ccccc43)nnc2-c2cccnc2)c(C)c1 | -100 | 89 | -1.1 | 96 | 0 | 59*
Cc1ccccc1-n1c(C)nc2ccccc21 | . | 102 | . | 89 | 6 | 5
O=C(Nc1cccc2ccccc12)NC1CCCc2ccccc21 (stereo unspecified) | -21 | 82 | 0.46 | 93 | 0 | -1
CC1CCN(CC(=O)Nc2ccc(N3CCCCCC3)cc2)CC1 | . | . | 0.44 | . | -5 | 78*
Cc1cccc(/C=C/C(=O)c2cc(Br)ccc(=O)c2O)c1 | -17 | 5.2* | -0.39 | 8 | 5 | 100*
CCc1ccc(NC(=O)CSc2nc3ccccc3c(=O)n2CCCN2CCC(C)CC2)cc1 | 20 | . | -2.5 | . | -1 | 77*
O=C(NCC1CCCO1)c1cc(NS(=O)(=O)c2cccs2)cc(NS(=O)(=O)c2cccs2)c1 (stereo unspecified) | -27 | . | 0.56 | . | -2 | -9
O=C1C2C(C(=O)N1/N=C/c1ccc([N+](=O)[O-])o1)C1C=CC2C12CC2 (stereo unspecified) | -8 | 46 | 0.075 | 60 | 10 | 90*
C=CCOC(=O)C1=C[C@@H](c2coc3ccccc3c2=O)[C@H](CCCO)[C@@H](OCC)O1 | . | . | . | . | 2 | -10
CN(C)c1ccc(/C=C/C(=O)c2ccc3c(c2)OCCO3)cc1[N+](=O)[O-] | 33 | 9 | . | 11 | 6 | 92*
O=C(O)c1ccc(N2C(=O)/C(=C/c3ccc(-c4ccc([N+](=O)[O-])cc4)o3)C=C2c2ccccc2)cc1 | -155 | . | -0.04 | . | 5 | 99*
CC(=O)Nc1ccc(OS(=O)(=O)c2ccc([N+](=O)[O-])cc2)cc1 | . | . | . | . | 4 | 23
CCCOC(=O)c1cccc(Nc2nc(-c3cccnc3)nc3ccccc23)c1 | . | 7 | -0.41 | 3.6* | 2 | 56*
Cc1nn(Cc2ccc(Cl)cc2Cl)c(C)c1NC(=O)NC12CC3CC(CC(C3)C1)C2 | -317 | 47 | -1.3 | 42 | -4 | 100*
